Screening data from PubChem BioAssay.
This is a sample that favours compounds with a hit; in the whole collection about 19% have one here.
DT40 TDP1 CPT: qHTS for Inhibitors of human tyrosyl-DNA phosphodiesterase 1 (TDP1): qHTS in cells in presence of CPT | chicken DT40 Tdp1-/-;hTDP1 cells + 20 nM CPT, ATP luminescence, 48 h | hit rate 12% among 420,000 | Potency, µM (doses to about 46.2 µM), inactives show at the top dose activity change, negative = growth inhibition, hits mostly inhibitors; also: potency is read from the fitted curve at half-maximal effect; % is scaled to controls: 0 for no effect and ±100 for the full control effect; nearly all actives have a fitted effect of over 55% in size
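Chicken DT40 Tdp1-/- cells complemented with human TDP1, 400 cells/well, exposed to compounds plus 20 nM camptothecin for at least 48 h at 37 C; viability read as ATP content by CellTiter-Glo luminescence.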
HepG2 tox: qHTS for Inhibitors of TGF-b: Cytotox Counterscreen. AID 588856, 2011. HepG2 CAGA-GFP viability, ATP luminescence, 18 h. Potency, µM (series often up to 46.1 µM), without a hit: at the highest dose activity change, negative = cytotoxicity, actives largely listed as cytotoxic. hit rate 0.76% among 410,000; also: potency is read from the fitted curve at half-maximal effect
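CellTiter-Glo luminescence gave cytotoxicity after 18 hours at 37 degrees C. The cells were HepG2 CAGA-GFP in 1% FBS DMEM, stimulated with 500 pg/mL TGF-beta after compound addition. %Activity was normalised to no-cell wells (complete cell-killing) and DMSO (no toxicity), and curves were fitted and classified.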
IL-1B inflam inh: qHTS for Inhibitors of Inflammasome Signaling: IL-1-beta AlphaLISA Primary Screen. THP-1 LPS/ATP IL-1B secretion, AlphaLISA, 16 h; hits give low values. activity change, % at 57.5 µM. hit rate 4.7% among 360,000; in the data active = activity change below about -50%; inconclusive = mostly about -30% to -49%; also: % is scaled to controls: 0 for no effect and ±100 for the full control effect
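Secreted IL-1B measured by AlphaLISA bead assay after 16 h compound exposure of THP-1 cells; compounds (final up to 57.5 uM) added 1 h before LPS (250 ng/mL) and ATP (1.25 mM) stimulation; lower signal means less secretion.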
TDP1 inh: qHTS Assay for Inhibitors of Tyrosyl-DNA Phosphodiesterase (TDP1); Tyrosyl-DNA phosphodiesterase 1 (Homo sapiens), Q9NUW8; recombinant TDP1, AlphaScreen DNA substrate cleavage; Potency, µM (highest dose often 130 µM), inactives show top-dose activity change, negative = inhibition, usual class: inhibitors; hit rate 0.28% among 350,000; also: potency is read from the fitted curve at half-maximal effect; % is scaled to controls: 0 for no effect and ±100 for the full control effect; nearly all actives have a fitted effect of over 40% in size
Target sequence (Q9NUW8 whole entry, looked up): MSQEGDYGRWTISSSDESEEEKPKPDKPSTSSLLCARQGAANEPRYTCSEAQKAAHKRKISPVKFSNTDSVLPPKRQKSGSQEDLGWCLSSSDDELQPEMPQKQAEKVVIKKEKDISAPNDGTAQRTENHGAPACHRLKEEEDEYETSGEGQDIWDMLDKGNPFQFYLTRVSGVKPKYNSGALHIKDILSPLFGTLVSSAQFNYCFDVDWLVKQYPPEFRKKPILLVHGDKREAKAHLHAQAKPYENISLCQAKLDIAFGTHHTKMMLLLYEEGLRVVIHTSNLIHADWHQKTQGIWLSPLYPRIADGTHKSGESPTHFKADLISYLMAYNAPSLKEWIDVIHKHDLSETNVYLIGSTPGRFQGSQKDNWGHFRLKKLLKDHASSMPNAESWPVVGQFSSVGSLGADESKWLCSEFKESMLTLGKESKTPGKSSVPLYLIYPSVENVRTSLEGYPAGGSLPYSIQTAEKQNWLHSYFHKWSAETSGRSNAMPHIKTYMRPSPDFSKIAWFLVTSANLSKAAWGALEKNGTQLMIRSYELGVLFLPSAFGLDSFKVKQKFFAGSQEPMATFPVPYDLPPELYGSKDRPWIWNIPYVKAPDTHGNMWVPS
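E. coli-derived human Tdp1, 1 nM final. Cpd preinc 15 min RT; substrate 15 nM final, 5 min RT; AS bead mix 10 ug/ml final, 10 min RT. Signal loss = tyrosine-FITC cleavage. No-enzyme wells = max signal.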
TGFb inhibitor: qHTS for Inhibitors of TGF-b; HepG2 CAGA-GFP TGF-b/SMAD3 reporter, GFP fluorescence, 18 h; TGF-beta stimulated, 500 pg/mL final; Potency, µM (doses to about 46.1 µM), without a hit: at the highest dose activity, negative = inhibition, most hits filed as inhibitors; hit rate 1.2% among 410,000; also: potency is read from the fitted curve at half-maximal effect; % is scaled to controls: 0 for no effect and ±100 for the full control effect; nearly all actives have a fitted effect of over 65% in size
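TGF-beta reporter screen: HEPG2 CAGA-GFP, 1% FBS, 500 pg/mL TGF-beta final, 18 h; per-cell GFP summed per well; curves fitted and categorized by class.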
DT40 TDP1 no CPT: qHTS for Inhibitors of human tyrosyl-DNA phosphodiesterase 1 (TDP1): qHTS in cells in absence of CPT | DT40 Tdp1-/- hTDP1 cells, no CPT, ATP luminescence, 48 h | Potency, µM (highest dose often 46.2 µM), without a hit: top-dose activity change, negative = growth inhibition, usual class: inhibitors | hit rate 15% among 420,000 | AID 686978, 2013; also: potency is read from the fitted curve at half-maximal effect; % is scaled to controls: 0 for no effect and ±100 for the full control effect; nearly all actives have a fitted effect of over 55% in size
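Seeded 400 DT40-hTDP1 cells/well (vehicle DMSO, no 20 nM CPT); pinned compounds; ≥48 hr at 37 °C; CellTiter-Glo luminescence as viability measure.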
* hit, by the source's call; i = inactive; ? = inconclusive; nt = no result given; [ ] = dose if it differs, or a comment. Unless noted, calls follow the shape of the dose curve; as a rule, active = well fitted curve in the direction sought with a large enough effect; inconclusive = small, poorly fitted or top-dose-only effect, or another doubt; inactive = no such curve, though single readings can be large; an effect the other way counts as inactive or inconclusive.

SMILES	DT40 TDP1 CPT	HepG2 tox	IL-1B inflam inh	TDP1 inh	TGFb inhibitor	DT40 TDP1 no CPT
Cc1ccc(NC(=S)NCc2ccc(Cl)cc2)c(OC(F)F)c1	?	-17%	i	-3%	?	?
COc1cc(CN2CCCC(N3CCN(c4ccccc4C)CC3)C2)ccc1O (configuration not stated)	13µM*	-3%	-6	nt	8%	?
CCOC(=O)C1=C(C)NC(=O)NC1c1cccc(OC)c1OCc1ccccc1Cl (configuration not stated)	8.2µM*	1%	11	2%	14%	?
N#Cc1cccc(C(c2nnnn2CCc2ccccc2)N2CCN(C3CCCCC3)CC2)c1 (configuration not stated)	?	11%	?	0%	-5%	18µM*
c1ccc2c(CCc3c[nH]c4ccccc34)ccnc2c1	13µM*	-34%	nt	nt	?	16µM*
CC(=O)Nc1ccc(Nc2nc3ccc(Cl)cc3n3cnnc23)cc1	6%	5%	nt	-8%	nt	-11%
CC(C)CCSc1nc2c(c(=O)n(C)c(=O)n2C)n1Cc1ccccc1Cl	6%	-25%	nt	0%	-3%	-17%
Cc1ccc(CNC(=O)c2ccc(NC(=O)c3nsc4ccccc34)cc2)cc1	10%	-50%	nt	0%	-9%	-15%
FC(F)(F)c1cc(NC2CCCCC2)ccn1	-16%	-22%	16	nt	-15%	29µM*
Cc1ccc(Cn2c(=O)n(Cc3ccccc3Cl)c(=O)c3ccccc32)cc1	3%	-7%	nt	6%	-13%	3%
CN1C2CCC1CC(NC(=O)CSCc1ccc(Cl)cc1Cl)C2 (configuration not stated)	?	-12%	-3	5%	1%	?
COc1ccc(-c2noc(N3CCC(C(=O)N4CCN(c5ccccc5F)CC4)CC3)n2)cc1	?	-4%	nt	4%	3%	5.2µM*
COc1ccc(N2CCN(C(=O)CSc3nc4c(c(=O)n(C)c(=O)n4C)n3C(C)C)CC2)cc1	18µM*	-2%	-21	1%	0%	?
COc1cc(C(=O)NNC(=S)NC(=O)c2ccc(Cl)cc2)cc(OC)c1OC	?	-29%	21	3%	?	23µM*
COc1ccccc1CCn1c(=O)c(CCc2ccccc2)nc2cncnc21	2%	nt	nt	nt	nt	2%
CCOC(=O)C1CCN(C(c2cc3c(C)ccc(C)c3[nH]c2=O)c2nnnn2C2CCCCC2)CC1 (configuration not stated)	28µM*	4%	13	4%	-5%	?
CCOC(=O)c1sc(NC(=O)CSc2n[nH]c(-c3ccc(Cl)cc3Cl)n2)c(C#N)c1C	?	2%	0	4%	10%	16µM*
COc1ccc(/C(C)=N\Nc2nc(-c3ccccc3)cc(=O)[nH]2)cc1	-18%	-8%	10	3%	-3%	-15%
COc1ccc2oc(C(=O)Nc3ccccc3N3CCOCC3)c(C)c2c1	-24%	-3%	15	-4%	10%	?
Cc1cc(C)nc(NC(=NCc2ccc3c(c2)OCO3)NC(=O)Nc2ccccc2)n1	5.2µM*	-43%	-7	2%	26%	4.6µM*
CCOC(=O)c1ccc(CN(Cc2ccccc2)S(=O)(=O)c2ccc(C)cc2)cc1	29µM*	-29%	nt	-2%	-17%	16µM*
COc1ccc(Cl)cc1NC(=O)CSc1cn(CC(=O)N2CCCCCC2)c2ccccc12	13µM*	-8%	nt	5%	?	12µM*
